# Measurements published in PubChem BioAssay.
# Active and inactive are the calls of the source.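 Rule for the calls: active = normalized viability below 100% at a tested concentration; inactive = the rest.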
# Test: drug combination growth inhibition, ovarian cancer – cell-based, oncology-focused library, rucaparib conditional, profiling panel (AID 1508598)
# Conditions: patient-derived ovarian cancer cells, CellTiter-Glo viability, 144 h; at 0.000305 µM; OCI-P5x cells; without rucaparib; active compounds read low
row,SMILES,viability
1,C/C(=C\c1csc(C)n1)[C@H]1C[C@@H]2O[C@]2(C)CCC[C@H](C)[C@H](O)[C@@H](C)C(=O)C(C)(C)[C@H](O)CC(=O)O1,15.5% (active)
2,CC(C)[C@@]12O[C@@H]1[C@@H]1O[C@]13[C@]1(O[C@@H]1C[C@@H]1C4=C(CC[C@@]13C)C(=O)OC4)[C@@H]2O,6.41% (active)
3,C/C(=C\c1csc(C)n1)[C@H]1C[C@@H]2O[C@@H]2CCC[C@H](C)[C@H](O)[C@@H](C)C(=O)C(C)(C)[C@H](O)CC(=O)O1,30% (active)

# Same assay, conditions: patient-derived ovarian cancer cells, CellTiter-Glo viability, 144 h; at 0.00122 µM; OCI-C5x cells; with rucaparib 10 µM; active compounds read low; 100% = cells with rucaparib alone
row,SMILES,viability
1,C/C(=C\c1csc(C)n1)[C@H]1C[C@@H]2O[C@]2(C)CCC[C@H](C)[C@H](O)[C@@H](C)C(=O)C(C)(C)[C@H](O)CC(=O)O1,36.1% (active)
2,CC(C)[C@@]12O[C@@H]1[C@@H]1O[C@]13[C@]1(O[C@@H]1C[C@@H]1C4=C(CC[C@@]13C)C(=O)OC4)[C@@H]2O,19.5% (active)
3,C/C(=C\c1csc(C)n1)[C@H]1C[C@@H]2O[C@@H]2CCC[C@H](C)[C@H](O)[C@@H](C)C(=O)C(C)(C)[C@H](O)CC(=O)O1,41.4% (active)

# Same assay, conditions: patient-derived ovarian cancer cells, CellTiter-Glo viability, 144 h; at 0.00122 µM; OCI-C5x cells; without rucaparib; active compounds read low
row,SMILES,viability
1,C/C(=C\c1csc(C)n1)[C@H]1C[C@@H]2O[C@]2(C)CCC[C@H](C)[C@H](O)[C@@H](C)C(=O)C(C)(C)[C@H](O)CC(=O)O1,27.1% (active)
2,CC(C)[C@@]12O[C@@H]1[C@@H]1O[C@]13[C@]1(O[C@@H]1C[C@@H]1C4=C(CC[C@@]13C)C(=O)OC4)[C@@H]2O,15.4% (active)
3,C/C(=C\c1csc(C)n1)[C@H]1C[C@@H]2O[C@@H]2CCC[C@H](C)[C@H](O)[C@@H](C)C(=O)C(C)(C)[C@H](O)CC(=O)O1,28.8% (active)

# Same assay, conditions: patient-derived ovarian cancer cells, CellTiter-Glo viability, 144 h; at 0.00122 µM; OCI-P5x cells; with rucaparib 20 µM; active compounds read low; 100% = cells with rucaparib alone
row,SMILES,viability
1,C/C(=C\c1csc(C)n1)[C@H]1C[C@@H]2O[C@]2(C)CCC[C@H](C)[C@H](O)[C@@H](C)C(=O)C(C)(C)[C@H](O)CC(=O)O1,48.9% (active)
2,CC(C)[C@@]12O[C@@H]1[C@@H]1O[C@]13[C@]1(O[C@@H]1C[C@@H]1C4=C(CC[C@@]13C)C(=O)OC4)[C@@H]2O,12.6% (active)
3,C/C(=C\c1csc(C)n1)[C@H]1C[C@@H]2O[C@@H]2CCC[C@H](C)[C@H](O)[C@@H](C)C(=O)C(C)(C)[C@H](O)CC(=O)O1,57.4% (active)

# Same assay, conditions: patient-derived ovarian cancer cells, CellTiter-Glo viability, 144 h; at 0.00122 µM; OCI-P5x cells; without rucaparib; active compounds read low
row,SMILES,viability
1,C/C(=C\c1csc(C)n1)[C@H]1C[C@@H]2O[C@]2(C)CCC[C@H](C)[C@H](O)[C@@H](C)C(=O)C(C)(C)[C@H](O)CC(=O)O1,17.2% (active)
2,CC(C)[C@@]12O[C@@H]1[C@@H]1O[C@]13[C@]1(O[C@@H]1C[C@@H]1C4=C(CC[C@@]13C)C(=O)OC4)[C@@H]2O,7.08% (active)
3,C/C(=C\c1csc(C)n1)[C@H]1C[C@@H]2O[C@@H]2CCC[C@H](C)[C@H](O)[C@@H](C)C(=O)C(C)(C)[C@H](O)CC(=O)O1,15.9% (active)

# Same assay, conditions: patient-derived ovarian cancer cells, CellTiter-Glo viability, 144 h; at 0.00488 µM; OCI-C5x cells; with rucaparib 10 µM; active compounds read low; 100% = cells with rucaparib alone
row,SMILES,viability
1,C/C(=C\c1csc(C)n1)[C@H]1C[C@@H]2O[C@]2(C)CCC[C@H](C)[C@H](O)[C@@H](C)C(=O)C(C)(C)[C@H](O)CC(=O)O1,39.5% (active)
2,CC(C)[C@@]12O[C@@H]1[C@@H]1O[C@]13[C@]1(O[C@@H]1C[C@@H]1C4=C(CC[C@@]13C)C(=O)OC4)[C@@H]2O,8% (active)
3,C/C(=C\c1csc(C)n1)[C@H]1C[C@@H]2O[C@@H]2CCC[C@H](C)[C@H](O)[C@@H](C)C(=O)C(C)(C)[C@H](O)CC(=O)O1,27.2% (active)

# Same assay, conditions: patient-derived ovarian cancer cells, CellTiter-Glo viability, 144 h; at 0.00488 µM; OCI-C5x cells; without rucaparib; active compounds read low
row,SMILES,viability
1,C/C(=C\c1csc(C)n1)[C@H]1C[C@@H]2O[C@]2(C)CCC[C@H](C)[C@H](O)[C@@H](C)C(=O)C(C)(C)[C@H](O)CC(=O)O1,27.9% (active)
2,CC(C)[C@@]12O[C@@H]1[C@@H]1O[C@]13[C@]1(O[C@@H]1C[C@@H]1C4=C(CC[C@@]13C)C(=O)OC4)[C@@H]2O,7.6% (active)
3,C/C(=C\c1csc(C)n1)[C@H]1C[C@@H]2O[C@@H]2CCC[C@H](C)[C@H](O)[C@@H](C)C(=O)C(C)(C)[C@H](O)CC(=O)O1,23.1% (active)

# Same assay, conditions: patient-derived ovarian cancer cells, CellTiter-Glo viability, 144 h; at 0.00488 µM; OCI-P5x cells; with rucaparib 20 µM; active compounds read low; 100% = cells with rucaparib alone
row,SMILES,viability
1,C/C(=C\c1csc(C)n1)[C@H]1C[C@@H]2O[C@]2(C)CCC[C@H](C)[C@H](O)[C@@H](C)C(=O)C(C)(C)[C@H](O)CC(=O)O1,48% (active)
2,CC(C)[C@@]12O[C@@H]1[C@@H]1O[C@]13[C@]1(O[C@@H]1C[C@@H]1C4=C(CC[C@@]13C)C(=O)OC4)[C@@H]2O,13.9% (active)
3,C/C(=C\c1csc(C)n1)[C@H]1C[C@@H]2O[C@@H]2CCC[C@H](C)[C@H](O)[C@@H](C)C(=O)C(C)(C)[C@H](O)CC(=O)O1,51% (active)

# Same assay, conditions: patient-derived ovarian cancer cells, CellTiter-Glo viability, 144 h; at 0.00488 µM; OCI-P5x cells; without rucaparib; active compounds read low
row,SMILES,viability
1,C/C(=C\c1csc(C)n1)[C@H]1C[C@@H]2O[C@]2(C)CCC[C@H](C)[C@H](O)[C@@H](C)C(=O)C(C)(C)[C@H](O)CC(=O)O1,17.6% (active)
2,CC(C)[C@@]12O[C@@H]1[C@@H]1O[C@]13[C@]1(O[C@@H]1C[C@@H]1C4=C(CC[C@@]13C)C(=O)OC4)[C@@H]2O,8.9% (active)
3,C/C(=C\c1csc(C)n1)[C@H]1C[C@@H]2O[C@@H]2CCC[C@H](C)[C@H](O)[C@@H](C)C(=O)C(C)(C)[C@H](O)CC(=O)O1,16.8% (active)
